Data on 59 compounds can be found in PubChem BioAssay AID590 (National Center for Advancing Translational Sciences (NCATS), 2007).

Among all 59,000 compounds or so, about 6,500 (11%) were called active. About 15% were inconclusive and are not listed. This is one part of a sample in which actives are shown more often than they occur. Cut-off read from the data, not from the text of the source: active = max dye-equivalent concentration above about 10 nM; inconclusive = mostly about 1.1 nM to 9.6 nM; inactive = weaker than that. Where a structure was tested more than once in an assay, its records may differ in their call.

A short description of this experiment: qHTS Assay for Spectroscopic Profiling in A350 Spectral Region. As to conditions: Compound autofluorescence, 340/450 nm, Alexa 350 dye-equivalents; active compounds read high. (Quantitative high-throughput screening tests each substance at several concentrations.)
As for `COc1ccc(S(=O)(=O)N2CCCC(C(=O)N3CCN(C)CC3)C2)cc1C` (stereo not given), the max dye-equivalent concentration result is “inactive”.
Consider `Cc1ccc(NC2=NC(c3ccccc3)n3c(nc(C)cc3=O)N2)cc1` (stereo not given), for which the max dye-equivalent concentration result is “inactive”.
For `CCN(CC)C(=O)CSc1nnc(-c2cccc(OC)c2)o1`, the max dye-equivalent concentration result is “inactive”.
For the compound `CCCN1C2=C(C(=O)CCC2)C(c2ccc(O)c(Br)c2)C2=C1CCCC2=O`, the max dye-equivalent concentration was 81 nM (active).
Still for that read-out and setting: to `Cc1ccc(C)c(NC(=O)C2CCCN2C(=O)OC(C)(C)C)c1` (stereo not given) belongs “inactive”; to `C=CCn1c(=O)c2ccccc2n2c(SCC(=O)N3CCCc4ccccc43)nnc12`, “inactive”; to `O=C(O)CCC(=O)Nc1ccc(N2CCOCC2)cc1`, “inactive”.
Same read-out and setting: to `CC1CCCCN1CC(=O)NCc1ccc2c(c1)OCO2` (stereo not given) belongs 50 nM (active); to `O=C(CSc1nnc(Cc2ccccc2)n1-c1ccccc1)N1CCOCC1`, “inactive”; to `COc1ccc(CN(C(=O)c2cccs2)c2nccs2)cc1OC`, “inactive”.
Take `CCOc1ccc2[nH]c(=O)c(CN(Cc3nnnn3CCc3ccccc3)CC3CCCO3)cc2c1` (stereo not given): the max dye-equivalent concentration is 76 nM (active).
In the case of `O=C(CSc1nc(-c2ccco2)cc(C(F)(F)F)n1)N1CCc2ccccc2C1`, the max dye-equivalent concentration result is “inactive”.
Still for that read-out and setting: the value for `c1cnc(NC2C3CC4CC(C3)CC2C4)nc1` (stereo not given) was “inactive”; that for `O=C1c2ccccc2C(=O)C1c1ccccc1` was “inactive”; that for `CCN1C(=O)/C(=C\N2CCN(c3cccc(Cl)c3)CC2)SC1=S` was “inactive”.
As for `CC(=O)N1CCC2(CCCN(Cc3ccc(C#N)cc3)C2)CC1`, the max dye-equivalent concentration entry was “inactive”.
As for `Cc1noc(C)c1-c1nccc(N2CCOCC2)n1`, the max dye-equivalent concentration entry was “inactive”.
On the same count and under the same terms, to `COCCNc1ccnc(-c2cccc(NS(C)(=O)=O)c2)n1` belongs “inactive”; to `Cn1c(=O)cc(OCCCC(=O)N2CCN(c3ccccn3)CC2)c2ccccc21`, “inactive”.
As for `O=C(O)Cc1ccc(-c2ccccc2)cc1`, the max dye-equivalent concentration is 47 nM (active) and the outcome was inactive.
For the compound `O=c1[nH]nc(CSCc2ccccc2Cl)[nH]1`, the max dye-equivalent concentration result is “inactive”.
For `CCN(CC)S(=O)(=O)c1ccc2[nH]cc(C(=O)NCCc3ccccc3)c(=O)c2c1`, the max dye-equivalent concentration result is “inactive”.
Same read-out and setting: to `Cc1ccc(Cn2c(C)nc3c(c2=O)c2nc4ccccc4nc2n3Cc2ccco2)cc1` belongs 1000 nM (active); to `COc1ccc(OCC(=O)OCC(=O)Nc2ccc(S(=O)(=O)N3CCCCC3)cc2)cc1`, “inactive”; to `CCOC(=O)c1ccc(NC(=O)CSc2nnc(COc3ccccc3OC)n2C)cc1`, “inactive”.
Still for that read-out and setting: the value for `COc1cc(-c2noc(C3CCCN(S(=O)(=O)c4cccc(Cl)c4)C3)n2)cc(OC)c1OC` (stereo not given) was “inactive”; that for `COc1cc(-c2nnc(Cn3cc(C(F)(F)F)ccc3=O)o2)cc(OC)c1OC` was “inactive”; that for `N#CC1=C(N)Oc2n[nH]c(CSc3ccccc3)c2C12C(=O)Nc1ccccc12` (stereo not given) was “inactive”.
As for `COc1cc(C2C(C#N)=C(C)NC3=C2C(=O)CC(C)(C)C3)ccc1O` (stereo not given), the max dye-equivalent concentration is 17 nM (active).
Consider `CCN1C(=O)/C(=C2\SC(N3CCCCC3)=NC2=O)c2ccccc21`, for which the max dye-equivalent concentration is 17 nM (active).
The same measure, in the same setting: to `CC(C)N1C(=O)C2C(C(=O)NC3CCCCC3)C3C=CC2(O3)C1C(=O)NC1CCCC1` (stereo not given) belongs “inactive”; to `COc1ccccc1CNc1nc(-c2c(C)noc2C)nc2ccccc12`, “inactive”.
Still for that read-out and setting: the value for `Cc1c(NC(=O)C(C)OC(=O)c2cc3c4ccccc4n(C)c3s2)c(=O)n(-c2ccccc2)n1C` (stereo not given) was 170 nM (active); that for `CCCC(=O)Nc1cccc(-c2cn3ccsc3n2)c1` was “inactive”.
On the same count and under the same terms, to `CN(C(=O)CSc1nnnn1-c1ccccc1)C1CCCCC1` belongs “inactive”.
As to `CCCOc1ccc(/C(O)=C2/C(=O)C(=O)N(CCN(C)C)C2c2ccc(OC)c(OC)c2)cc1` (stereo not given), the max dye-equivalent concentration entry was “inactive”.
With `Cc1ccccc1NC(=O)Cc1nnc(SCC(=O)N2CCN(c3ccccc3)CC2)n1C`, the max dye-equivalent concentration result was “inactive”.
On the same count and under the same terms, the value for `O=c1ccn(Cc2ccccc2Cl)cc1` was “inactive”; that for `Cc1c(C(=O)OCc2cc(=O)n3cc(Br)ccc3n2)oc2ccccc12` was “inactive”; that for `Cc1cc(C)c2c(n1)nn1c(-n3ccnc3)cc(C)nc21` was 260 nM (active).
Regarding `COc1cc(C(=O)N(Cc2ccc(N(C)C)cc2)C2CCS(=O)(=O)C2)cc(OC)c1OC` (stereo not given), the max dye-equivalent concentration entry was “inactive”.
The same measure, in the same setting: the value for `O=C(COc1ncnc2ccccc12)NC(=O)NCc1ccccc1` was “inactive”; that for `CCc1nc2oc3ccccc3c(=O)c2c(=O)n1Cc1ccc(OC)cc1` was “inactive”.
The same measure, in the same setting: the value for `Cc1ccc(C(=O)Nc2nnc(-c3cccs3)s2)cc1C` was 72 nM (active); that for `O=C(Nc1cccc2c1CCCC2)C1CCN(C(=O)NC2CCCCC2)CC1` was “inactive”; that for `Cc1ccc(-n2ncc3c(N4CCN(c5ccc(F)cc5)CC4)ncnc32)c(C)c1` was “inactive”.
For the compound `COc1cccc(N(C(=O)c2ccn[nH]2)C2(C(=O)Nc3c(C)cccc3C)CCCCC2)c1`, the max dye-equivalent concentration entry is “inactive”.
On the same count and under the same terms, the value for `COCCNC(=O)CN(C(=O)CCC(=O)Nc1cc(C)on1)c1ccc(C)cc1C` was “inactive”; that for `Cc1noc(C)c1C(=O)OCC(=O)/C=C1\N(C)c2ccccc2C1(C)C` was 210 nM (active); that for `CCOC(=O)C1(Cc2ccc(O)cc2)NC(c2ccccc2F)C2C(=O)N(C)C(=O)C21` (stereo not given) was “inactive”.
On the same count and under the same terms, the value for `Cc1ccc(S(=O)(=O)N2CCC(C(=O)N[C@@H](C)C(=O)NCc3ccccc3)CC2)cc1` was “inactive”.
In the case of `CN1C(C)(C)CC(NC(=O)CCC(=O)NC2CC(C)(C)N(C)C(C)(C)C2)CC1(C)C`, the max dye-equivalent concentration result is “inactive”.
Still for that read-out and setting: the value for `CCOC(=O)NCc1ccc2c(c1)OCO2` was “inactive”.
For `CCc1nnc(NC(=O)c2c(O)c3c([nH]c2=O)CCCC3)s1`, the max dye-equivalent concentration entry is “inactive”.
Same read-out and setting: the value for `N#Cc1ccccc1-n1c(N)c(C(=O)N2CCCC2)sc1=S` was “inactive”; that for `Cc1cccc(-n2c(N)cc(=O)nc2SC(C)C(=O)NC2CCCCC2)c1` (stereo not given) was “inactive”.
Regarding `Cc1ccc(C)c(NC(=O)C2CC(=O)N(C(C)C)C2)c1` (stereo not given), the max dye-equivalent concentration result was “inactive”.
In the case of `Cc1ccc(-c2noc(CSc3nnc(-c4ccccc4)n3C)n2)cc1`, the max dye-equivalent concentration result was “inactive”.
Consider `C=C(Br)CN1CCN(CC(=C)Br)CC1`, for which the max dye-equivalent concentration result is “inactive”.
